ID4 binder – binds human ID4 protein on microarray; P47928; small molecule microarray, Flag-ID4 binding, fluorescence F/B; calls only; 31,000 tested, 1.2% active; AID 624137; call rule not given here;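 also: a binder raises fluorescence above local background on the spot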
STK33 kin inh – blocks human STK33 kinase activity | inhibition, % at 12.5 µM | Q9BYT3 | AID 2322 | 27,000 tested, 0.44% active | ADP-Glo luminescence, MBP substrate; in the data active = inhibition above about 20%; inconclusive = no clear call, values can overlap the other calls
Target sequence (Q9BYT3 whole entry, looked up): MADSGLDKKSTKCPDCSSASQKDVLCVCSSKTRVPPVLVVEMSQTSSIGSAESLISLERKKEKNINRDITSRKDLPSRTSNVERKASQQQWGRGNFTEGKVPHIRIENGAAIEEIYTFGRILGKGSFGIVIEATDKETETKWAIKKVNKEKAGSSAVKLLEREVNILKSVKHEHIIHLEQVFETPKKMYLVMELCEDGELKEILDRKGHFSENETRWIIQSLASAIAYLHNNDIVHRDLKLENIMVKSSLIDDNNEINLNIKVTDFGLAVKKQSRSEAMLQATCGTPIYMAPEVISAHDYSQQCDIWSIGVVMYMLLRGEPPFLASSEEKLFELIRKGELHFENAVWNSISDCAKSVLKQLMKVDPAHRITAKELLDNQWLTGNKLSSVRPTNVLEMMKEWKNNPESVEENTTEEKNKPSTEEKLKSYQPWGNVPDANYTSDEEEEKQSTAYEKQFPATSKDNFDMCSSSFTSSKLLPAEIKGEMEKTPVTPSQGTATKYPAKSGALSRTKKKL
mut p53 react – restores mutant p53 pathway signaling in SW480 cells. SW480 PUMA-promoter luciferase, p53 mutant reactivation. activation, % at 9.98 µM. 28,000 tested, 1.5% active. AID 624151; in the data active = activation above about 52%; inconclusive = no clear call, values can overlap the other calls
Numbers stand for hits. A selection: hits, their analogues and other compounds. The true share with any hit is near 2%.

What do the screens show for `COc1ccc(NC(=O)C2CC=CCC2C(=O)Nc2ccccc2Cl)cc1` (centres undefined)?
ID4 binder: inactive; STK33 kin inh: inactive; mut p53 react: inactive

What do the screens show for `Cc1ccc2c(c1)c1c(n2CC(O)CO)C(=O)CCC1` (centres undefined)?
ID4 binder: inactive; STK33 kin inh: inactive; mut p53 react: inactive

How did Cc1c(/C=C2\SC(=Nc3ccccc3)N(C3CCCC3)C2=O)c2ccccc2n1CC(N)=O do in these assays?
ID4 binder: inactive; mut p53 react: inactive

What do the screens show for `O=S(=O)(Cc1noc(-c2ccc(OC(F)(F)F)cc2)n1)Cc1ccco1`?
ID4 binder: inactive; mut p53 react: inactive

How did COc1ccc(CCNS(=O)(=O)c2cc([N+](=O)[O-])ccc2C)cc1OC do in these assays?
ID4 binder: inactive; STK33 kin inh: inactive; mut p53 react: inactive

How did COc1ccc(Nc2nc(N)nc(CSc3nccn3C)n2)cc1 do in these assays?
ID4 binder: inactive; STK33 kin inh: inactive; mut p53 react: inactive

Results for COc1ccc(S(=O)(=O)N[C@@H]2CCCN(Cc3ccc(OCCO)cc3)C2)cc1 ?
ID4 binder: inactive; STK33 kin inh: inactive

How did Cc1cc2nc(SCc3nc4ccccc4[nH]3)[nH]c2cc1C do in these assays?
ID4 binder: inactive; STK33 kin inh: inactive; mut p53 react: inconclusive

How did CN1/C(=C\C=C2\C(=O)Oc3ccccc3C2=O)C(C)(C)c2ccccc21 do in these assays?
ID4 binder: inactive; mut p53 react: 105

How did Nc1[nH]nc2nc3ccccc3nc12 do in these assays?
mut p53 react: 63.6

How did C=CCN1C(=O)[C@@]2(O[C@@H](CCn3cc(CCO)nn3)[C@H]([Si](C)(C)c3ccc(OC)cc3)[C@H]2C)c2cc(N3CCC3=O)ccc21 do in these assays?
STK33 kin inh: inactive

What do the screens show for `CNC[C@H]1Oc2ccc(NS(C)(=O)=O)cc2CC(=O)N([C@@H](C)CO)C[C@@H]1C`?
ID4 binder: active; STK33 kin inh: inactive; mut p53 react: inactive

Results for Cc1cc(=O)[nH]c(SCCOc2ccc(Br)cc2Cl)n1 ?
ID4 binder: inactive; STK33 kin inh: inactive; mut p53 react: 80.5

Results for COc1ccc(-c2cn(CCNC(=O)[C@H](Cc3ccccc3)NS(=O)(=O)c3ccc(C)cc3)nn2)cc1OC ?
ID4 binder: active

How did Cc1cc2nn(-c3ccccc3)nc2cc1NC(=O)C(C)(C)Oc1ccc(Cl)cc1 do in these assays?
ID4 binder: inactive; STK33 kin inh: inactive; mut p53 react: inactive

Results for Cc1cc(=O)oc2cc(OC(C)C(=O)Nc3sc4c(c3C(N)=O)CCCC4)ccc12 (centres undefined) ?
ID4 binder: active; STK33 kin inh: inactive; mut p53 react: inactive

Results for Cn1c(=O)c2c(nc(NCCN)n2C)n(C)c1=O ?
ID4 binder: inactive; STK33 kin inh: inactive; mut p53 react: inactive

Results for O=C(NCc1cccnc1)c1cc(-c2ccccc2)on1 ?
ID4 binder: inactive; STK33 kin inh: inactive; mut p53 react: inactive

How did N#Cc1cccc(NCCN2CCNC2=O)n1 do in these assays?
ID4 binder: inactive; mut p53 react: inactive

How did C[C@@H]1CN([C@@H](C)CO)C(=O)c2cc(NC(=O)c3ccncc3)ccc2O[C@@H](C)CCCCO[C@H]1CN(C)C(=O)Cc1ccccc1 do in these assays?
ID4 binder: active; mut p53 react: inactive

What do the screens show for `Cc1cccc(C(=O)NCc2n[nH]c(=S)n2-c2ccccc2)c1`?
ID4 binder: active; STK33 kin inh: inactive; mut p53 react: inactive

How did COc1ccc(C)cc1NC(=O)CN(C)S(=O)(=O)c1ccccc1 do in these assays?
ID4 binder: inactive; STK33 kin inh: inactive; mut p53 react: inactive

What do the screens show for `CN(CC(=O)Nc1ccc(Nc2ccccc2)cc1)S(=O)(=O)c1cc(Cl)ccc1Cl`?
ID4 binder: inactive; STK33 kin inh: inactive; mut p53 react: inactive

Results for COC(=O)c1ccccc1NC(=O)C(C)NS(=O)(=O)c1cc(Cl)ccc1Cl (centres undefined) ?
ID4 binder: inactive; STK33 kin inh: inactive; mut p53 react: inactive

How did CCCc1nc(SCC(=O)c2ccccc2Cl)[nH]c(=O)c1C do in these assays?
ID4 binder: inactive; mut p53 react: inactive

What do the screens show for `Cc1ccc2nsnc2c1NC(=O)COc1ccc([N+](=O)[O-])cc1`?
ID4 binder: inactive; STK33 kin inh: inactive; mut p53 react: inactive

How did O=P(CCNCc1cccnc1)(c1ccccc1)c1ccccc1 do in these assays?
ID4 binder: active; mut p53 react: inactive

Results for CCOC(=O)c1cc(-c2ccccc2)sc1NC(=S)Nc1cnccn1 ?
ID4 binder: inactive; STK33 kin inh: inactive; mut p53 react: inactive

Results for CN(C)CCCCNC(=O)[C@@H]1C[C@@H]2C(=O)N[C@@H](CCCCN(C)C)C(=O)N2[C@@H]1c1ccc(O)cc1 ?
STK33 kin inh: inactive

Screens: PubChem BioAssay, Broad Institute
